FadD28 FP inh – blocks FadD28 binding to the bisubstrate probe; AID 588549; inhibition, % at 12.5 µM; fluorescence polarization; hit rate 0.22% among 360,000; in the data active = inhibition above about 8.5%, passing the limit was not always enough
BioA inh – blocks M. tuberculosis BioA enzyme activity; purified M. tuberculosis BioA enzyme, plate reader; inhibition, % at 9.99 µM; hit rate 0.096% among 360,000; AID 602481; in the data active = inhibition above about 40%
FBA Mtb inh – inhibitors of M. tuberculosis fructose-bisphosphate aldolase; P9WQA3; purified M. tuberculosis FBA, fluorescence read-out; inhibition, % at 1 µM; hit rate 2.3% among 360,000; AID 588726; in the data active = inhibition above about 27%;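 also: 0% = vehicle and 100% = reference inhibitor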
Target sequence (P9WQA3 whole entry, looked up): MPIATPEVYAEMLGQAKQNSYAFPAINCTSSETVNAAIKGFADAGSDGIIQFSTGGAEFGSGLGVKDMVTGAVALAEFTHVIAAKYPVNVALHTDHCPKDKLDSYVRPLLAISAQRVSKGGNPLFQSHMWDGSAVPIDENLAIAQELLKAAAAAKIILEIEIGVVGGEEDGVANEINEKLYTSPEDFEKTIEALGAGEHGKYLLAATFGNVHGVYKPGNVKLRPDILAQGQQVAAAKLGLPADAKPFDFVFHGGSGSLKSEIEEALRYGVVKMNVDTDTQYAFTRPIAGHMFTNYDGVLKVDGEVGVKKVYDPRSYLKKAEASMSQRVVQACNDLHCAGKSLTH
Mtb hypoxia rep – inhibitors of hypoxia-regulated fluorescent reporter in Mycobacterium tuberculosis. M. tuberculosis hypoxia-regulated fluorescent reporter, fluorescence. fluorescence inhibition, % (no concentration beside the values). hit rate 0.1% among 300,000. AID 1159583; in the data active = fluorescence inhibition mostly above about 23%, no sharp cut-off; inactive = mostly below about 17%
GDH-TPI inh – counter-screen for M. tuberculosis FBA inhibitors: GDH-TPI coupled enzymes; GDH-TPI coupled enzyme counterscreen, NADH absorbance; inhibition, % at 4.8 µM; hit rate 1.2% among 360,000; AID 588335; in the data active = inhibition above about 30%;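 also: 0% = DMSO wells and 100% = wells lacking the enzyme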
* marks the source's active call; other numbers are inactive results; ? = inconclusive; · = no result shown; + = active, no number. This is a sample that favours compounds with a hit; in the whole collection about 2.9% have one here.

SMILES	FadD28 FP inh	BioA inh	FBA Mtb inh	Mtb hypoxia rep	GDH-TPI inh
CN(C)c1ccc(C2/C(=C(/O)c3ccccc3)C(=O)C(=O)N2CCCC(=O)O)cc1 (stereo not given)	-1	-2	-2	-11	31*
Cc1ccc(S(=O)(=O)N[C@H]2CC[C@@H](CC(=O)NCCCN(C)C)O[C@@H]2CO)cc1	·	-2	·	·	·
O=c1[nH]c(=O)c2nc(-c3ccc(Cl)cc3)cnc2[nH]1	1	0	+	1	9
CN1/C(=C\C(=O)COC(=O)CN2C(=O)C3CC=CCC3C2=O)C(C)(C)c2ccccc21 (stereo not given)	-2	1	8	7	37*
CCOC(=O)CCc1c(C)nc2c(c(C)nn2-c2ccc(C)cc2)c1C	1	1	8	-4	0
COc1ccc(-c2ccc(C(=S)N3CCN(C(C)=O)CC3)o2)cc1	-5	0	7	20	32*
COc1ccc(-c2csc(Nc3ccc(S(=O)(=O)Nc4cc(OC)nc(OC)n4)cc3)n2)cc1	12*	4	-2	0	19
COc1cccc2c1C(=O)c1c(O)c3c(c(O)c1C2=O)C[C@](O)(C(C)=O)C[C@H]3O[C@@H]1C[C@@H](N)[C@@H](O)[C@@H](C)O1	62*	-55	-3	·	2
O=C1c2cccc3cccc(c23)C(=O)N1/N=C/c1ccc(O)cc1O	-3	-2	-6	·	47*
COc1ccc(CN(C)C[C@H]2Oc3ccc(NC(=O)C4CCCCC4)cc3C(=O)N([C@@H](C)CO)C[C@@H]2C)cc1	·	-1	·	·	·
CC(C)n1cc(C(=O)N(CC(=O)NC2CCCC2)Cc2ccccc2)cn1	-2	2	-1	0	8
CCCCCCc1ccc(N2CC(Cc3ccccc3)C(CC(=O)Nc3ccccc3)C2=O)cc1 (stereo not given)	·	·	·	5	·
Cc1ccc(-c2ccc(SCC(=O)NCC3CCCO3)nn2)cc1 (stereo not given)	-3	-2	5	6	7
CN(C)C=NC(=O)/C(C#N)=C1\CCc2ccccc2N1	-2	0	1	·	56*
CN1C(=O)c2ccc(C(=O)NCc3ccc4c(c3)OCO4)cc2C1=O	-1	·	3	-3	3
COc1ccc2[nH]c3c(c2c1)CCn1c-3nc2ccccc2c1=O	-3	0	16	·	59*
CN(C)CCCNC(=O)C[C@@H]1C=C[C@H](NS(=O)(=O)c2ccc(F)cc2)[C@H](CO)O1	·	0	·	·	·
O=C(CSC1c2ccccc2-c2ccccc21)NN=Cc1ccccc1C(=O)O	·	·	·	14	·
c1coc(-c2nnc(-c3cccs3)o2)c1	-3	0	150*	10	6
Cc1cc2[nH]c(=O)c(=O)[nH]c2cc1S(=O)(=O)NC1CCCCC1C (stereo not given)	-5	3	32*	·	21
FC(F)(F)c1cc(-c2cccs2)nc2cc(-c3ccccc3)nn12	-5	-1	4	6	13
COc1cc(C=NO)ccc1OCc1ccccc1Cl	·	·	·	9	·
CC1(C)CC(=O)C2=C(C1)NC1=C(C(=O)c3ccccc31)C2c1cc([N+](=O)[O-])ccc1O (stereo not given)	21*	·	-6	5	23
CN(C)c1ccc(C2N3CC4(C)CN2CC(C)(C3)C4O)cc1 (stereo not given)	-3	0	4	-5	42*
COc1ccc(-c2cc(C(F)(F)F)n3nc(C(=O)N4CCOCC4)nc3n2)cc1	0	·	0	·	44*
SMILES	FadD28 FP inh	BioA inh	FBA Mtb inh	Mtb hypoxia rep	GDH-TPI inh
CCN(CC)c1ccc(C=Nc2ccc(C#N)cc2)c(O)c1	-2	-1	-1	·	45*
COC(=O)C1=C(c2ccc(OC(F)(F)F)cc2)C[C@@H]2CC[C@H]1N2C(=O)NCCc1ccccc1	-2	3	7	·	58*
O=C(CNc1ccc(F)cc1)c1ccccc1	-1	·	4	-5	-1
CC1(C)ON(C2CCCCC2)C2c3nc4ccccc4n3CC21 (stereo not given)	·	·	·	8	·
COc1cccc(/C(O)=C2\C(=O)C(=O)N(c3ccccn3)C2c2cccc(OC)c2OC)c1 (stereo not given)	1	0	-5	9	41*
COc1cc(OCc2ccccc2)c(C(=O)/C=C/c2ccc3c(c2)OCO3)c(OC)c1OC	-1	-2	2	1	50*
Nc1c(S(=O)(=O)c2ccccc2)c2nc3ccccc3nc2n1Cc1ccco1	-8	-2	101*	-6	46*
O=C(Nc1ccccc1)C1Cc2c(-c3ccc(Cl)cc3)ccnc2O1 (stereo not given)	-1	0	7	·	13
COc1ccc2[nH]c(C(=O)N/N=C/c3ccccc3OC)cc2c1	-2	2	5	·	38*
CC1=C(C#N)C(C=NOCc2ccc(F)cc2Cl)CC(=O)N1 (stereo not given)	·	·	·	4	·
CO[C@H]1CN(C)C(=O)c2ccc(NC(=O)C3CCCCC3)cc2OC[C@H](C)N(C(=O)c2ccccc2)C[C@@H]1C	·	-1	·	·	·
CCCNC(=O)N1C2CCC1C(C(=O)OC)=C(c1ccc(-c3ccccc3)c(F)c1)C2 (stereo not given)	·	·	·	1	·
C=C(C)[C@@H]1CC=C(CN2CCN(Cc3ccccc3)CC2)CC1	-2	·	1	35*	0
Cc1cc(S(=O)(=O)Nc2c(NC3CCCCC3)c3ccccc3oc2=O)ccc1F	?	1	5	-5	6
Cc1nn(-c2ccccc2)c2nc(-c3cccs3)cc(C(=O)NN)c12	1	·	7	-2	9
COc1cc(Cn2c3ccc(NC(=O)CC(C)C(F)(F)F)cc3c(=O)n2C)ccc1F (stereo not given)	-2	-2	174*	·	4
CCc1cc2c(COC(=O)c3cc(S(=O)(=O)N4CCOCC4)ccc3F)cc(=O)oc2cc1O	-3	-1	25	13	2
O=C(N/N=C/c1cccs1)/C(=C/c1ccccc1)NC(=O)c1ccccc1	-6	-1	0	·	42*
O=C(C[C@@H]1CC[C@@H]2[C@H](COC[C@@H](O)CN2Cc2cccc(C(F)(F)F)c2)O1)NCCc1ccncc1	·	-2	·	·	·
CCOC(=O)C(=CNc1ccc(C(F)(F)F)cc1Cl)C(=O)OCC	1	·	1	5	36*
COc1ccc(-c2cc(OC)c3ccccc3n2)cc1	-3	8	23	18	9
COc1cc(/C=N/NC(=O)CN(Cc2ccccc2)S(=O)(=O)c2ccc3c(c2)OCCO3)ccc1O	22*	·	3	·	11
O=C(NC1CC1)c1ccc(-c2cnc3cccnn23)cc1	-1	-2	+	·	20
Cc1nn(C)c2nc(-c3cccs3)cc(C(F)(F)F)c12	1	·	12	-9	12
COc1ccc(NC2=CC(=O)CC(C)(C)C2)cc1	-4	0	-6	17	3
SMILES	FadD28 FP inh	BioA inh	FBA Mtb inh	Mtb hypoxia rep	GDH-TPI inh
CCCCc1c(C)nc2cc(-c3ccco3)[nH]n2c1=O	-6	-1	12	15	-8
Cc1cc(C=Nn2cnnc2)c(C)n1-c1ccc(OCc2ccccc2F)cc1	·	·	·	8	·
CCOC(=O)CN(c1ccccc1)S(=O)(=O)c1ccc(F)cc1	-3	0	-1	2	-1
C[C@H](CO)N1C[C@H](C)[C@@H](CN(C)Cc2ccccc2)Oc2ncc(C#CC3(O)CCCC3)cc2C1=O	·	12	·	·	·
CCN(CC)C(=O)[C@H]1C[C@H](CC(=O)NCC23CC4CC(CC(C4)C2)C3)C(=O)N2CCc3c([nH]c4cc(-c5ccco5)ccc34)[C@]12C	1	2	-1	-7	-2
N#CC1(C#N)COC23CCCCC2C1(C#N)C(=N)O3 (stereo not given)	4	-7	26	3	-2

Bioassay records as filed in PubChem.
